# Values joined by “and” are separate entries in the source; they are usually repeats but may differ in a detail not shown here. Identical values can stand only once. Some compounds were tested as several samples or in several runs, with calls that do not always agree. Active and inactive are the calls of the source. Entries that show only a call come without a potency. Unless noted, calls come from the whole dose curve; as a rule, active = well fitted curve in the direction sought with a large enough effect in the repeat runs; inconclusive = weak or mixed curves; inactive = no such curve, though single readings can be large; an effect the other way counts as inactive or inconclusive.
# Assays:
# [1] = qHTS assay to identify small molecule antagonists of the thyroid receptor (TR) signaling pathway - cell viability counter screen (AID 743064); note: nearly all actives have a fitted effect of over 50% in size; note: potency is the fitted concentration of half-maximal effect
# Summary of the method: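 Fluorescence from CellTiter-Fluor, added after 23.5 h exposure at 37 °C, reported viability of GH3.TRE-Luc cells co-treated with compound and 1 nM T3. Measured in the same wells as the luciferase TR readout.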
# [2] = qHTS assay to identify small molecule antagonists of the thyroid receptor (TR) signaling pathway (AID 743065); note: nearly all actives have a fitted effect of over 55% in size; note: potency is the fitted concentration of half-maximal effect
# Summary of the method: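 GH3.TRE-Luc rat pituitary cells (two TREs driving luciferase) were dosed with compound, then stimulated with 1 nM T3 (final) for 23.5 h at 37 C. ONE-Glo luminescence was the read-out, with CellTiter-Fluor fluorescence as the cytotoxicity counter-screen.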
# [3] = tested on: thyroid hormone receptor (rat, GH3 cells); assay: qHTS assay to identify small molecule agonists of the thyroid receptor (TR) signaling pathway (AID 743066; calls by dose curve)
# [4] = qHTS assay to identify small molecule antagonists of the estrogen receptor alpha (ER-alpha) signaling pathway - cell viability counter screen (AID 743074; calls by dose curve; note: nearly all actives have a fitted effect of over 45% in size)
# [5] = molecular target: Estrogen receptor (Homo sapiens) (UniProt P03372); assay: qHTS assay to identify small molecule agonists of the estrogen receptor alpha (ER-alpha) signaling pathway (AID 743075; calls by dose curve; note: potency is the fitted concentration of half-maximal effect)
# Sequence of Estrogen receptor (Homo sapiens) (P03372 whole entry, looked up): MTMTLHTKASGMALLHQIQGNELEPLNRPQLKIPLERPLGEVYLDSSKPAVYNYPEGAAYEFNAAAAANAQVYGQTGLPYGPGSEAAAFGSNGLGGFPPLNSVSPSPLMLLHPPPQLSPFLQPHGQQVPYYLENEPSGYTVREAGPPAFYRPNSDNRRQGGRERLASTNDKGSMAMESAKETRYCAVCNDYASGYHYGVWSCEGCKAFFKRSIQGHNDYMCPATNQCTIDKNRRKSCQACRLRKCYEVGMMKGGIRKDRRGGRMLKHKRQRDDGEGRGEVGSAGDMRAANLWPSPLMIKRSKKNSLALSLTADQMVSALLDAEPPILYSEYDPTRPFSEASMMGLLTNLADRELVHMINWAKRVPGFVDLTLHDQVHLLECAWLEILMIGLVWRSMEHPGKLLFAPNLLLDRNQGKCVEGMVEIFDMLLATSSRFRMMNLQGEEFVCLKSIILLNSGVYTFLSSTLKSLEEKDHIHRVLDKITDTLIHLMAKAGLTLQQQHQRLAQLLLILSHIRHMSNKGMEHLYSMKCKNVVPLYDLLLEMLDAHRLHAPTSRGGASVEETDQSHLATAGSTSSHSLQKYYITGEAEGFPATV
# [6] = molecular target: Estrogen receptor (Homo sapiens) (UniProt P03372); assay: qHTS assay to identify small molecule agonists of the estrogen receptor alpha (ER-alpha) signaling pathway using the BG1 cell line (AID 743079); note: nearly all actives have a fitted effect of over 20% in size; note: potency is the fitted concentration of half-maximal effect
# [7] = qHTS assay to identify small molecule antagonists of the estrogen receptor alpha (ER-alpha) signaling pathway using the BG1 cell line - cell viability counter screen (AID 743081);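 note: compound given together with 17beta-estradiol as the ER stimulus; nearly all actives have a fitted effect of over 45% in size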; note: potency is the fitted concentration of half-maximal effect
# Aromatase (Homo sapiens) = Aromatase (Homo sapiens) (UniProt P11511); assay: qHTS assay to identify aromatase inhibitors (AID 743083); note: nearly all actives have a fitted effect of over 55% in size; note: potency is the fitted concentration of half-maximal effect
# Sequence of Aromatase (Homo sapiens) (P11511 whole entry, looked up): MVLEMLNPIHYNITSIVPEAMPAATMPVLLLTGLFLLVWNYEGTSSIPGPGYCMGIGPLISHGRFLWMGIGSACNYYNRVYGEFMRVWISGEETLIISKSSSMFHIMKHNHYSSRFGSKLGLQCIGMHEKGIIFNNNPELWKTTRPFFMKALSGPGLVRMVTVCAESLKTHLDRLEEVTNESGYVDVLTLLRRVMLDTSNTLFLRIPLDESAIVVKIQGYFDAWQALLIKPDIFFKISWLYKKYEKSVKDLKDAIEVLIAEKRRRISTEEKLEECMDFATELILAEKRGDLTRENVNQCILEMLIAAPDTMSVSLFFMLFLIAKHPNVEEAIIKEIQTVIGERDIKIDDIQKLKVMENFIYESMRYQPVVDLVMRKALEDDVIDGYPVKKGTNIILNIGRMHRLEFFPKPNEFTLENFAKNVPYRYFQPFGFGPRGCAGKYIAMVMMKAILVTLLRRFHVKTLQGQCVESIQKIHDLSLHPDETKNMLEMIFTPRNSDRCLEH
# [8] = qHTS assay to identify aromatase inhibitors - cell viability counter screen (AID 743084);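 note: cells stimulated with testosterone during compound exposure; nearly all actives have a fitted effect of over 55% in size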; note: potency is the fitted concentration of half-maximal effect
# [9] = molecular target: Aryl hydrocarbon receptor (Homo sapiens) (UniProt P35869); assay: qHTS assay to identify small molecule that activate the aryl hydrocarbon receptor (AhR) signaling pathway (AID 743085); note: nearly all actives have a fitted effect of over 15% in size; note: potency is the fitted concentration of half-maximal effect;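 for activation: HG2L7.5c1 human HepG2 liver cells with stably integrated DRE-driven firefly reporter; series mostly up to about 70 µM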
# Sequence of Aryl hydrocarbon receptor (Homo sapiens) (P35869 whole entry, looked up): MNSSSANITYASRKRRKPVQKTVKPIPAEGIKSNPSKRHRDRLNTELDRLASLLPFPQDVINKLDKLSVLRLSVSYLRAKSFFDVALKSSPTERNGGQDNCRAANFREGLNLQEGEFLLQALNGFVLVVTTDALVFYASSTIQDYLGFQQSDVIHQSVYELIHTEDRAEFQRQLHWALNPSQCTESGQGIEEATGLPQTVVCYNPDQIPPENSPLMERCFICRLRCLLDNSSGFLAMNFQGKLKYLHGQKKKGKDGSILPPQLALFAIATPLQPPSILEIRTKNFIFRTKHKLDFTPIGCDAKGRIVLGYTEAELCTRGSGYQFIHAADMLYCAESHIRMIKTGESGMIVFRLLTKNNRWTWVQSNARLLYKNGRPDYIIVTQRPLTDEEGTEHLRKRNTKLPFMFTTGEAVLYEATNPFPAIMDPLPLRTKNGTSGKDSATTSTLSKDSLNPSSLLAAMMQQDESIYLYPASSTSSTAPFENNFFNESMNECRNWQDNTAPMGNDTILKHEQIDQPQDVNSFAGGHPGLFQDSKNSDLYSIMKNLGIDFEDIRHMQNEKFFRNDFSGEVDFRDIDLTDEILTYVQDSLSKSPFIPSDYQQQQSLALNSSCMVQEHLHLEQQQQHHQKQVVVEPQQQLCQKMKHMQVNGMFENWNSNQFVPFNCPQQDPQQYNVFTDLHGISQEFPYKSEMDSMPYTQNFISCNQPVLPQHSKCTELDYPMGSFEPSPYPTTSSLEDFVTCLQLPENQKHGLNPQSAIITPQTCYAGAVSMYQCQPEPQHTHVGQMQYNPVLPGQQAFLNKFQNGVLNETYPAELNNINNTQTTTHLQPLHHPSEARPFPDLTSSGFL
# Summary of the method: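 Cell line HG2L7.5c1 (human hepatoma, 20× DRE-luc). Plated, 5 h 37C, compound/DMSO added, 24 h 37C. CellTiter-Fluor 30 min 37C → fluorescence; then ONE-Glo 30 min RT → luminescence.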
# [10] = qHTS assay to identify small molecule that activate the aryl hydrocarbon receptor (AhR) signaling pathway - cell viability counter screen (AID 743086);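 note: HepG2 liver cells carrying the AhR DRE luciferase reporter; series mostly up to about 70 µM; nearly all actives have a fitted effect of over 45% in size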
# Summary of the method: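 HepG2-AhR-luc (HG2L7.5c1) cells, 4000/well, treated 24 h at 37 C with compound; viability measured as CellTiter-Fluor fluorescence after 30 min in the same wells as the luciferase read.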
# [11] = molecular target: Peroxisome proliferator-activated receptor gamma (Homo sapiens) (UniProt P37231); assay: qHTS assay to identify small molecule agonists of the peroxisome proliferator-activated receptor gamma (PPARg) signaling pathway (AID 743094; active = well fitted activation curve with a large enough effect in the signal ratio in the repeat runs, not every such curve was filed as active; inconclusive = weak or mixed curves, or effect the other way; inactive = no such curve, though single readings can be large or run the other way; the % refers to the signal ratio)
# Sequence of Peroxisome proliferator-activated receptor gamma (Homo sapiens) (P37231 whole entry, looked up): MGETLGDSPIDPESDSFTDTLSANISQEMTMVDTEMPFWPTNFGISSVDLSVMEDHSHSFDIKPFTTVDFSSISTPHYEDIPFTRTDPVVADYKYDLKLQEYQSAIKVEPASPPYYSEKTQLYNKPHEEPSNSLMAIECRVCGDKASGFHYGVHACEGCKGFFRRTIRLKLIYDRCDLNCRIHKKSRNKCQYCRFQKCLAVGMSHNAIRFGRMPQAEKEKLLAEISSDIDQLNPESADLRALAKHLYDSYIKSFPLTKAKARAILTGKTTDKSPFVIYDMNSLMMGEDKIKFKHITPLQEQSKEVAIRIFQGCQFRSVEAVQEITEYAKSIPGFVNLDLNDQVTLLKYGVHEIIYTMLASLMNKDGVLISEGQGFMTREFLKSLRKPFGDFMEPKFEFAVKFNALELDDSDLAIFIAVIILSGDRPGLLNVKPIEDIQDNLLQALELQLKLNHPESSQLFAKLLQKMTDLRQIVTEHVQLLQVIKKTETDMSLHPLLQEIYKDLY
# Summary of the method: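 Cells from the PPARg UAS-bla HEK293H line are plated and incubated 5 h at 37C. Compounds in DMSO are pinned in and left 17 h at 37C. LiveBLAzer B/G substrate is then added for 1 h at room temperature before fluorescence is measured.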
# [12] = molecular target: Peroxisome proliferator-activated receptor gamma (Homo sapiens) (UniProt P37231); assay: qHTS assay to identify small molecule antagonists of the peroxisome proliferator-activated receptor gamma (PPARg) signaling pathway (AID 743191; calls by dose curve; note: series mostly up to about 63 µM; nearly all actives have a fitted effect of over 30% in size)
# Summary of the method: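 GeneBLAzer PPARg UAS-bla HEK293H cells, 5 h post-plating, exposed to compounds 17 h at 37C. LiveBLAzer B/G FRET substrate added for 1 h at room temperature; beta-lactamase reporter read by fluorescence intensity.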
# [13] = qHTS assay to identify small molecule antagonists of the peroxisome proliferator-activated receptor gamma (PPARg) signaling pathway - cell viability counter screen (AID 743194); note: nearly all actives have a fitted effect of over 55% in size
# Summary of the method: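 Cytotoxicity counter screen in PPARg-bla HEK293H cells, same wells as reporter assay. Compounds plus 50 nM rosiglitazone (final) for 17 h at 37 C, then viability read by CellTiter-Glo luminescence.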
# [14] = qHTS assay for small molecule agonists of the antioxidant response element (ARE) signaling pathway (AID 743202; active = well fitted activation curve with a large enough effect in the signal ratio in the repeat runs, not every such curve was filed as active; inconclusive = weak or mixed curves, or effect the other way; inactive = no such curve, though single readings can be large or run the other way; the % refers to the signal ratio; note: potency is the fitted concentration of half-maximal effect)
# Summary of the method: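 HepG2 ARE-bla cells; 16 h treatment at 37 C; FRET-based beta-lactamase fluorescence read after 2 h substrate incubation at room temperature.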
# [15] = qHTS assay for small molecule agonists of the antioxidant response element (ARE) signaling pathway - cell viability counter screen (AID 743203; calls by dose curve; note: nearly all actives have a fitted effect of over 55% in size; note: potency is the fitted concentration of half-maximal effect)
# Summary of the method: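 Cytotoxicity was tested in parallel with the ARE reporter screen. ARE-bla HepG2 cells were exposed to compounds for 16 hrs, and viability was taken from CellTiter-Glo luminescence.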
# [16] = qHTS assay for small molecule activators of the heat shock response signaling pathway - cell viability counter screen (AID 743209); note: nearly all actives have a fitted effect of over 50% in size
# Summary of the method: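 Cytotoxicity counter screen run in parallel with the HSE beta-lactamase reporter, using the same wells. HeLa HSE-bla cells received compound for 5 h at 37 C; ATP-based CellTiter-Glo luminescence was measured after 30 min at room temperature.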
# [17] = qHTS assay for small molecule activators of the heat shock response signaling pathway (AID 743210; active = well fitted activation curve with a large enough effect in the signal ratio in the repeat runs, with a control signal flat, not every such curve was filed as active; inconclusive = weak or mixed curves; the % refers to the signal ratio;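 note: HeLa cells with beta-lactamase reporter driven by heat shock elements; series mostly up to about 63 µM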)
# Summary of the method: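 Following overnight attachment, HSE-bla HeLa cells received test compounds for 5 h at 37 C; beta-lactamase activity was then detected via FRET substrate fluorescence.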
# [18] = molecular target: Estrogen receptor (Homo sapiens) (UniProt P03372); assay: qHTS assay to identify small molecule antagonists of the estrogen receptor alpha (ER-alpha) signaling pathway (AID 743069; active = well fitted curve in the direction sought with a large enough effect in the signal ratio in the repeat runs, not every such curve was filed as active; inconclusive = weak or mixed curves, or effect the other way; inactive = no such curve, though single readings can be large or run the other way; the % refers to the signal ratio; note: potency is the fitted concentration of half-maximal effect)
# Summary of the method: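 In this cell-based reporter format, GripTite HEK293 cells harbouring ER-alpha-UAS-bla were grown overnight with 2% charcoal-stripped FBS, dosed with DMSO-dissolved compounds, then challenged with 17beta-estradiol. After 18 hr at 37C, beta-lactamase activity was detected by FRET fluorescence.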
# [19] = qHTS assay to identify small molecule antagonists of the estrogen receptor alpha (ER-alpha) signaling pathway using the BG1 cell line (AID 743080; calls by dose curve;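 note: BG1 cells stimulated with 17beta-estradiol alongside compound; series mostly up to about 70 µM; nearly all actives have a fitted effect of over 25% in size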)
# Summary of the method: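 BG1Luc4E2, endogenous ER-alpha, 4xERE-luc; 5 d charcoal-stripped FBS, phenol red free; 24 h plating; cpd + 17beta-estradiol 21.5 h, 37 C/5% CO2; CellTiter-Fluor viability 30 min, then ONE-Glo luciferase 30 min RT.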
SMILES,Potency [1],Potency [2],Potency [3],Potency [4],Potency [5],Potency [6],Potency [7],Potency (Aromatase (Homo sapiens)),Potency [8],Potency [9],Potency [10],outcome [11],Potency [12],Potency [13],Potency [14],Potency [15],Potency [16],outcome [17],Potency [18],Potency [19]
C[C@]12C=CC(=O)C=C1CC[C@H]1[C@@H]3C[C@@H](O)[C@](O)(C(=O)CO)[C@@]3(C)C[C@H](O)[C@@]12F,inactive,inactive,inactive,inactive,inactive,4.73 µM (active) and 48.6 µM (active),inactive,inactive,inactive,inactive,inactive,inactive,inactive,inactive,inactive,inactive,inactive,inactive,–,–
CC(=O)Nc1ccc2c(c1)Cc1cc(NC(C)=O)ccc1-2,inactive,inactive,inactive,inactive,inactive,9.66 µM (active) and 864 nM (active),inactive,inactive,inactive,inactive,inactive,inactive,inactive,inactive,inactive,inactive,–,–,inactive,–
CCCCCC=O,inactive,inactive,inactive,inactive,inactive,inactive,inactive,–,–,inactive,inactive,inactive,–,inactive,inactive,inactive,inactive,inactive,inactive,inactive
CC(=O)[C@@]1(O)CC[C@H]2[C@@H]3C[C@H](C)C4=CC(=O)C=C[C@]4(C)[C@@]3(F)[C@@H](O)C[C@@]21C,inactive,inactive,inactive,inactive,inactive,inactive,inactive,inactive,inactive,inactive,inactive,inactive,inactive,inactive,inactive,inactive,inactive,inactive,inactive,–
Brc1nc2ccccc2s1,inactive,inactive,inactive,–,inactive,inactive,inactive,inactive,inactive,30.5 µM (active) and 13.7 µM (active),inactive,inactive,inactive,inactive,–,inactive,inactive,inactive,inactive,inactive
CC(=O)O[C@]1(C(C)=O)CC[C@H]2[C@@H]3C=C(C)C4=CC(=O)CC[C@]4(C)[C@H]3CC[C@@]21C,inactive,27.3 µM (active),inactive,inactive,inactive,inactive,inactive,inactive,inactive,inactive,inactive,inactive,–,inactive,19.3 µM (active) and 11.9 µM (active),inactive,inactive,inactive,–,inactive
O=C(O)COCCN1CCN(C(c2ccccc2)c2ccc(Cl)cc2)CC1 (stereo unspecified),inactive,inactive,inactive,inactive,inactive,inactive,inactive,–,inactive,–,inactive,inactive,inactive,inactive,–,inactive,inactive,–,inactive,inactive
CCCCCCCCCCC(CO)CCCCCCCC (stereo unspecified),inactive,inactive,inactive,inactive,–,–,inactive,inactive,inactive,inactive,inactive,inactive,–,inactive,inactive,inactive,–,–,–,–
IC(I)I,inactive,inactive,inactive,inactive,–,–,inactive,inactive,inactive,inactive,inactive,inactive,inactive,inactive,inactive,inactive,inactive,–,–,–
CC1(C)OC(=O)NC1=O,inactive,inactive,inactive,inactive,–,–,inactive,inactive,inactive,inactive,inactive,inactive,inactive,inactive,inactive,inactive,inactive,inactive,–,–
Cc1ccc2c(c1)C(=O)OC2=O,inactive,inactive,inactive,inactive,–,–,inactive,inactive,inactive,inactive,inactive,inactive,inactive,inactive,inactive,inactive,–,inactive,–,–
O=C(O)CCCC(=O)O,inactive,inactive,inactive,–,inactive,inactive,inactive,inactive,inactive,inactive,inactive,inactive,inactive,inactive,inactive,inactive,inactive,inactive,inactive,inactive
CC(=O)Oc1ccc(C(c2ccc(OC(C)=O)cc2)c2ccccn2)cc1,inactive,inactive,inactive,inactive,3.01 µM [activator] (active),–,2.11 µM (active) and 1.92 µM (active),inactive,inactive,inactive,inactive,inactive,inactive,inactive,inactive,inactive,inactive,inactive,19 µM [inconclusive] (active) and 24.4 µM [inconclusive] (active),–
CC(=O)O[C@]1(C(C)=O)CC[C@H]2[C@@H]3C=C(Cl)C4=CC(=O)CC[C@]4(C)[C@H]3CC[C@@]21C,inactive,26.6 µM (active) and 54.4 µM (active),inactive,inactive,inactive,–,inactive,inactive,inactive,inactive,inactive,–,–,–,–,–,inactive,–,–,–
O=Cc1ccccc1C=O,10.6 µM (active) and 2.43 µM (active),9.44 µM (active) and 2.17 µM (active),inactive,inactive,23.9 µM [activator] (active) and inactive,21.1 µM (active) and 30.6 µM (active),inactive,inactive and 8.63 µM (active),17.2 µM (active),inactive,inactive,–,inactive,–,inactive,12.2 µM (active) and inactive,–,inactive,inactive,–

# Reference: PubChem BioAssay (Tox21)
